Measurements reported in the antibiotic and cytotoxicity screens of Wong et al. (2023).
About 3,300 (8.5%) of roughly 39,000 compounds were called active. What follows is part of a selection rich in actives, with near analogues and random picks from the rest.

The compounds below were run on HepG2 (assay: cytotoxicity call (relative viability < 0.9)). Details: 10 µM.

| Compound | cytotoxicity call |
| --- | --- |
| COCC#Cc1ccc2c(c1)O[C@H](CN(C)S(=O)(=O)c1cccc(OC)c1)[C@@H](C)CN([C@@H](C)CO)S2(=O)=O | inactive |
| C[C@H]1CN([C@@H](C)CO)C(=O)c2cccc(NC(=O)CCCCCC(=O)Nc3ccccc3N)c2O[C@@H]1CN(C)Cc1ccc(Cl)c(Cl)c1 | active |
| C[N+](C)(C)CCCCNC(=O)[C@H]1C[C@H]2C(=O)N[C@@H](CCCC[N+](C)(C)C)C(=O)N2[C@H]1c1cccc(OCCO)c1 | inactive |
| C[C@H]1CN([C@@H](C)CO)C(=O)c2cc(NC(=O)Cc3cn(C)c4ccccc34)ccc2O[C@@H]1CN(C)Cc1ccc(Cl)c(Cl)c1 | inactive |
| C[C@@H]1CN([C@H](C)CO)C(=O)c2cccc(NS(C)(=O)=O)c2O[C@@H]1CN(C)Cc1ccc2c(c1)OCO2 | inactive |
| C[C@H](CO)N1C[C@H](C)[C@@H](CN(C)S(=O)(=O)c2ccc(Cl)cc2)OCCCC[C@H](C)Oc2ccc(NC(=O)NC3CCCCC3)cc2C1=O | active |
| C[C@@H]1CCCCO[C@@H](CN(C)C(=O)Nc2ccc3c(c2)OCO3)[C@H](C)CN([C@H](C)CO)C(=O)c2cc(NC(=O)c3ccncc3)ccc2O1 | inactive |
| O=C1c2ccccc2[C@](Cc2ccccc2I)(C(=O)O)[C@H](c2ccc(CO)cc2)N1C1CCCCC1 | inactive |
| Cc1noc(C)c1S(=O)(=O)Nc1ccc2c(c1)C(=O)N([C@H](C)CO)C[C@@H](C)[C@@H](CN(C)S(=O)(=O)c1c(C)noc1C)O2 | inactive |
| C[C@@H]1CCCCO[C@@H](CN(C)C(=O)NC2CCCCC2)[C@H](C)CN([C@@H](C)CO)C(=O)c2cc(NC(=O)c3ccccc3)ccc2O1 | inactive |
| COc1ncc(-c2ccc3c(Nc4cc(Oc5cc(F)cc(F)c5)cc(C(=O)O)c4)c(S(=O)(=O)NC4CC4)cnc3c2)c(OC)n1 | inactive |
| COc1ccc(NC(=O)N(C)C[C@H]2OCCCC[C@@H](C)Oc3ccc(NC(=O)Cc4ccccc4)cc3C(=O)N([C@H](C)CO)C[C@@H]2C)cc1 | inactive |
| C[C@@H]1CN([C@H](C)CO)C(=O)c2cc(C#Cc3ccccc3F)cnc2O[C@H]1CN(C)C(=O)Cc1ccncc1 | inactive |
| COc1ccc(-c2cnc3c(c2)C(=O)N([C@H](C)CO)C[C@@H](C)[C@@H](CN(C)C(=O)Cc2ccccn2)O3)cc1 | inactive |
| C[C@H]1CN([C@@H](C)CO)C(=O)c2cc(NS(C)(=O)=O)ccc2O[C@@H]1CN(C)S(=O)(=O)c1ccccc1 | inactive |
| O=C(CN1CCOCC1)NCC[C@H]1CC[C@H](NS(=O)(=O)c2ccc(Cl)cc2)[C@H](CO)O1 | inactive |
| COc1ccc(C#Cc2cccc(-c3nc(C(=O)N4CCN(Cc5ccccc5)CC4)cc4c3[C@H](CCO)N(S(=O)C(C)(C)C)C4)c2)cc1OC (some centres not stated) | inactive |
| C[C@@H]1CCCCO[C@H](CN(C)S(=O)(=O)c2ccc(Cl)cc2)[C@@H](C)CN([C@H](C)CO)C(=O)c2cc(NC(=O)Nc3cccc4ccccc34)ccc2O1 | inactive |
| C[C@@H]1CN([C@H](C)CO)C(=O)Cc2cc(NC(=O)Nc3ccc(C(F)(F)F)cc3)ccc2O[C@H]1CN(C)S(=O)(=O)c1ccc(Cl)cc1 | inactive |
| Cc1noc(C)c1NC(=O)N(C)C[C@H]1OCCCC[C@H](C)Oc2ccc(NC(=O)C3CCCCC3)cc2C(=O)N([C@@H](C)CO)C[C@@H]1C | inactive |
| Cc1ccc(S(=O)(=O)Nc2ccc3c(c2)C(=O)N([C@H](C)CO)C[C@@H](C)[C@H](CN(C)C(=O)C2CCCCC2)OCCCC[C@H](C)O3)cc1 | inactive |
| Cc1ccc(CCSc2ccc(Cl)c(Cl)c2)cn1 | active |
| CCOC(=O)CCCCCC(=O)Nc1ccc2c(c1)C(=O)N([C@H](C)CO)C[C@@H](C)[C@@H](CN(C)C(=O)CCC(F)(F)F)OCCCC[C@H](C)O2 | inactive |
| C[C@H](CO)N1C[C@H](C)[C@H](CN(C)CC2CCCCC2)Oc2ccc(NC(=O)Nc3ccc(C(F)(F)F)cc3)cc2CC1=O | active |
| CO[C@@H]1[C@H](O[P@@](=O)(OC[C@H]2O[C@@H](n3cnc4c(N)ncnc43)C[C@@H]2O)SCOC(=O)OC(C)C)[C@@H](CO)O[C@H]1n1ccc(=O)[nH]c1=O | inactive |
| Cn1ccc(C(=O)N2CCC3(CCOC[C@@H]3NS(C)(=O)=O)CC2)n1 | inactive |
| C[C@@H]1CCCCO[C@H](CN(C)S(=O)(=O)c2ccccc2)[C@H](C)CN([C@@H](C)CO)C(=O)c2cc(NC(=O)Nc3ccc(F)cc3)ccc2O1 | active |
| C[C@@H]1CN([C@@H](C)CO)C(=O)c2cc(NS(=O)(=O)c3cn(C)cn3)ccc2O[C@@H](C)CCCCO[C@H]1CN(C)C(=O)CCCN(C)C | inactive |
| CNC(=O)C[C@@H]1CC[C@H]2[C@@H](COC[C@@H](O)CN2C(=O)c2ccccn2)O1 | inactive |
| O=c1[nH]c(=O)c2ccccc2[nH]1 | inactive |
